# Source: PubChem BioAssay AID1259422 (The Scripps Research Institute Molecular Screening Center, 2018)
# Where “and” joins values, the source holds several entries; their conditions need not be identical. Identical values can stand only once. The whole screen tested about 640,000 compounds, of which about 9,300 (1.5%) were called active. The sample holds actives, similar compounds and a random draw of the others, so the mix is not that of the screen. Unmarked numbers belong to inactive results. No stated cut-off is given here; in the data, active means inhibition above about 32%; inactive means the rest.
# Assay: TEAD-YAP interaction inhibition, primary screen, TEAD-YAP interaction inhibitor project, luminescence, HEK-TIYL cells (AID 1259422);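 further: 0% = median of test compound wells and 100% = reference inhibitor wells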
# Conditions: TEAD-Gal4/YAP UAS-luciferase luminescence, at 9.12 µM, hits give high values
row,SMILES,inhibition
1,COc1ccc(C2CCN(C(=O)C3CCCO3)CC2)cc1 (stereo not given),-7.42%
2,O=C(COC(=O)CCN1C(=O)C2CC=CCC2C1=O)Nc1ncc(Cl)cc1Cl (stereo not given),5.49%
3,Cc1cccc(N2C(N)=C(C#N)C(c3ccc(F)cc3)C3=C2CC(C)(C)CC3=O)c1 (stereo not given),-0.79%
4,CC(=O)Oc1ccc2occ(C(=O)c3ccc(C)cc3)c2c1,41% (active)
5,c1ccc(Nc2nc(N3CCOCC3)c3ccccc3n2)cc1,33.6% (active)
6,N#Cc1cccc(-c2ccnc(Nc3ccc(N4CCOCC4)cc3)n2)c1,-9.11%
7,Cc1cc(/C=C2/NC(=O)NC2=O)c(C)n1-c1ccc(Cl)cc1,4.42%
8,CC(=O)C(C)(C)OC(=O)Nc1nccs1,4.65%
9,CSc1nnc2c(n1)OC(c1ccc(N(C)C)cc1)Nc1ccc(Br)cc1-2 (stereo not given),-2.24%
10,O=C(CSc1nc2ccccc2s1)N1N=CCC1c1ccccc1 (stereo not given),51.5% (active)
11,N#C/C(=C\c1ccc(-c2ccc(S(N)(=O)=O)cc2)o1)C(N)=O,-6.41%
12,CC1=C(C(=O)Nc2cc(Cl)ccc2C(=O)O)SCCO1,5.44%
13,CCCNc1ccc2ncc(-c3ccco3)n2n1,3.49%
14,COc1ccccc1NC1=C/C(=N/S(=O)(=O)c2ccc(F)cc2)c2ccccc2C1=O,-21.4%
15,O=c1cc(Nc2ccc(Br)cc2)c2ccccc2o1,0.69%
16,O=[N+]([O-])C1CS(=O)(=O)C=C1N(Cc1ccccc1)c1ccccc1 (stereo not given),39.5% (active)
17,O=C(/C=C/c1ccc(F)cc1)NCCCCNC(=O)/C=C/c1ccc(F)cc1,-6.73%
18,Cc1cc2c(cc1C)NC(c1cccc3ccccc13)C1=C(CC(C)(C)CC1=O)N2 (stereo not given),-9.75%
19,CC1=C(C(=O)OCc2ccccc2)C(c2ccc3c(c2)OCO3)C2=C(CC(c3cccs3)CC2=O)N1 (stereo not given),-4.32%
20,CNC(=O)c1ccccc1Nc1nc(Nc2ccc(-n3cnc(-c4ccc(C)nc4)n3)cc2)ncc1Cl,8.52%
21,Fc1ccc(CNc2ccnc3c(-c4ccsc4)cnn23)cc1,-14.1%
22,Oc1c(C(c2ccc(F)cc2)N2CCOCC2)sc2ncnn12 (stereo not given),-3.52%
23,C=CCNC(=O)Cn1cnc2c([nH]c3ccc(C)cc32)c1=O,3.72%
24,COc1cccc(-c2nc3ccccc3c(=O)n2NC(=O)c2ccccc2C)c1,2.18%

row,SMILES,inhibition
1,Cn1ncc2c(Nc3cccc4ccccc34)ncnc21,-0.77%
2,O=C(Nc1nc2c(s1)CN(Cc1ccccc1)CC2)c1cc(Cl)ccc1Cl,-2.92%
3,CSc1ccccc1NC(=O)Cn1nc(C)c([N+](=O)[O-])c1C,-7.74%
4,COc1ccc2c(c1)CC(C(=O)Nc1ccc(-c3ccncc3)cc1OC(C)CN(C)C)CO2 (stereo not given),-0.11%
5,O=C(NCCOc1ccccc1)c1cnc(N2CCCC2CO)s1 (stereo not given),81.8% (active)
6,O=C(Nc1ccccc1C(F)(F)F)c1cc(S(=O)(=O)NC2CCCC2)ccc1F,1.13%
7,CC(=O)c1cccc(-c2ccc(C(=O)NCCN3CCOCC3)s2)c1,-17.5%
8,COc1cccc(NC(=O)CSc2nc(O)c(C)c(=O)n2-c2ccc(F)cc2)c1,-6.67%
9,COc1ccccc1NC(=O)Nc1nnc(CSCc2ccc(F)cc2)s1,11.6%
10,COc1cccc(/C=N/NC(=O)CC23CC4CC(CC(C4)C2)C3)c1O,69.8% (active)
11,COc1cc(OC)c(-n2c(C)cc(/C=C3/C(=N)N4C=CSC4=NC3=O)c2C)cc1Cl,-0.88%
12,CC(=O)c1ccc(NC(=O)CN2C(=O)C3C4CCC(C4)C3C2=O)cc1 (stereo not given),-12%
13,CCC(=O)Nc1ccccc1-c1nnn(CC(=O)Nc2ccc(CC)cc2)n1,12.7%
14,O=C(NCCc1ccccc1)c1csc(Nc2ccccc2)n1,-24.6%
15,Cc1ccc(-c2c(Nc3cccc(F)c3)c(=O)c2=O)cc1C,53.5% (active)
16,COc1ccc(C(=O)Nc2nc3c(ccc4ccccc43)s2)c(OC)c1,-16.5% and -1.48%
17,CC(C)N(C(=O)NCCC(=O)c1ccc(F)cc1)C(C)C,-1.1%
18,O=C(NCc1ccccc1)c1csc(Nc2ncccn2)n1,5.56%
19,O=C(Oc1ccc2c(c1)C(=O)c1cc(OC(=O)c3cccnc3)ccc1-2)c1cccnc1,-14.7%
20,Cc1ccc(CC(=O)O/N=C(\N)c2ccc(Br)cc2)cc1,-13%
21,Cc1cccc(Cc2cnc(NC(=O)COc3cccc(C)c3)s2)c1,5.87%
22,COc1ccc(/C=C2/SC(=O)N(CCCC(=O)Nc3ccc(C(=O)O)cc3)C2=O)cc1,80.5% (active)
23,O=C(Cc1ccsc1)N1CCC[C@@H]2CN(C/C=C/c3ccccc3)CC[C@H]21,-4.71%
24,COc1ccc(/C=C2/C(=O)NN(c3cccc(Cl)c3)C2=O)cc1,5.26%

row,SMILES,inhibition
1,CCn1c(SCC(=O)N2CCc3ccccc32)nnc1-c1ccccc1,-0.23%
2,COC(=O)c1sc(NC(=O)C2(C)CC2(Cl)Cl)c(C#N)c1C (stereo not given),38.3% (active)
3,CCc1ccc(NC(=O)c2ncn[nH]2)cc1,47.9% (active)
4,C/C(=N\NC(=O)c1ccccc1I)c1ccc(O)cc1,-8.63%
5,CC(C)(C)c1ccc(CSc2nc3ccc(NC(=O)c4ccccc4)cc3s2)cc1,2.44%
6,Cc1ccc2[nH]c3c(c2c1)CCCC3NC=O (stereo not given),5.42%
7,CCOc1ccccc1NS(=O)(=O)c1ccc2c(c1)NC(=O)C(C)C(=O)N2 (stereo not given),-5.49%
8,O=C(CSc1nnc(NC(=O)C2CCC2)s1)NCc1cccs1,5.18%
9,CC(=O)c1ccc(N2CCN(C(=O)Cn3ncc4c3-c3cc(C)ccc3OC4)CC2)cc1,-3.87%
10,COc1cccc(/C=N/NC(=O)CNc2cccc(C)c2)c1O,13.4%
11,Cc1ccc2nc(C3CCN(CC(=O)NCc4ccccc4)CC3)[nH]c2c1,7.44%
12,CC(C)(O)C#CC(O)c1cccc([N+](=O)[O-])c1 (stereo not given),-0.86%
13,CCOc1cc2c(cc1OCC)N(CC)/C(=C\C=O)S2,-11.6%
14,COc1cc(Nc2nc(-c3ccc(OC)c(OC)c3)nc3ccccc23)cc(OC)c1,43% (active)
15,Nc1c(C(=O)c2ccc(Cl)cc2)sc2nc3c(cc12)CCCCCC3,-9.12%
16,N#Cc1ccc(C(=O)Nc2ccc(Cc3ccncc3)cc2)c(F)c1,55.3% (active)
17,O=c1c(C=Nc2ccc(Cl)cc2)c(Nc2ccccc2)nc2ccccn12,-17.1%
18,C/C(=C\c1ccccc1)C(=O)Nc1ccccc1C(=O)O,36.6% (active)
19,CCCCn1c(N)c(N2CCOCC2)c(=O)[nH]c1=O,2.71%
20,Cc1ccc(C(NC(=O)Cc2ccccc2)c2ccc3cccnc3c2O)cc1 (stereo not given),82.5% (active)
21,CC(C)(C)c1ccc(NC(=O)CSc2cccc[n+]2[O-])cc1,-49.2%
22,O=C(NCc1ccccn1)c1cc(=O)c2ccccc2o1,0.58%
23,COc1ccc(S(=O)(=O)Nc2ccc3oc(C)c(C(C)=O)c3c2)cc1,54.7% (active)
24,Cn1c2ccccc2n2cc(-c3ccc([N+](=O)[O-])cc3)nc12,-27.1%

row,SMILES,inhibition
1,CCOC(=O)c1c(-c2ccccc2)csc1NC(=O)CNCC(C)C,-3.7%
2,CCCCOC(=O)C(C)Oc1ccc2c(=O)c(-c3ccc(Cl)cc3)coc2c1 (stereo not given),-32.8%
3,COCCNc1nc(-c2ccc(C)cc2)ccc1C(=O)N1CCN(C)CC1,-12%
4,COc1cccc(/C=N/NC(=O)c2cc(O)cc(O)c2)c1O,20.7%
5,CCCCC(=O)NC(c1ccc(OC)cc1)c1cc([N+](=O)[O-])c2cccnc2c1O (stereo not given),7.56%
6,COc1ccc(C(=O)N=c2sc3cc4c(cc3n2C)OCCO4)cc1OC,-1.41%
7,CCOc1ccccc1C1CC(=O)NC2=C1C(=O)CC(c1ccccc1Cl)C2 (stereo not given),36.2% (active)
8,OC(COc1ccccc1CNCCN1CCCCC1)CN1CCc2ccccc2C1 (stereo not given),2.84%
9,COc1ccccc1C1C2=C(COC2=O)Nc2c1c(=O)n(C)c(=O)n2C (stereo not given),6.62%
10,COc1ccc(NC(=S)Nc2ccc(OC)cc2)cc1,-17.9%
11,CC(=O)Nc1ccc(CN2CCOCC2)cc1,-2.53%
12,CCS(=O)(=O)Nc1cccc(N2CCC(NCCn3nc(C)cc3C)CC2)c1,2.36%
13,COc1ccc(-c2cn3ccc(C)cc3n2)cc1,90.6% (active)
14,CC(=O)Nc1ccc(Nc2nc(Cl)nc3c2ncn3-c2ccsc2)cc1,33.8% (active)
15,O=C(NCCOc1ccccc1)c1cc(NC2CCN(Cc3ccccc3)CC2)nc2ccccc12,10.3%
16,COc1ccc(OC)c(C(=O)c2coc3ccc(OC)cc23)c1,1.14%
17,O=C(NC(Cc1c[nH]c2ccccc12)c1nnc2n1CCC2)c1ccccc1Cl (stereo not given),4.18%
18,CCN(CC)CCCNC(=O)c1ccc(Cn2c(=S)[nH]c3cc4c(cc3c2=O)OCO4)cc1,-11.4%
19,CS(=O)(=O)c1ncc(Cl)c(C(=O)Nc2ccc(Cl)c(C(F)(F)F)c2)n1,51% (active)
20,COc1ccc(CC(=O)c2ccc(OC)cc2)cc1,-37.9%
21,Cc1ccc2nc(-c3cc(NC(=O)c4ccccc4C)ccc3Cl)oc2c1,-11.2%
22,N=C1S/C(=C/c2ccc(-c3cc(Cl)ccc3[N+](=O)[O-])o2)C(=O)N1c1nonc1N,5.95%
23,CC(C)Cn1c(C2CC(=O)N(c3ccccc3)C2)nc2ccccc21 (stereo not given),3.79%
